# In all, about 330,000 compounds went through this assay and about 1,900 (0.58%) were called active. Roughly 4% stayed inconclusive and do not appear here. Cut-off read from the data, not from the text of the source: inconclusive = inhibition above about 70% without an active follow-up result; inactive = below that. A selection follows. Entries with a potency or affinity are not part of this list.
# Assay: M. tuberculosis growth inhibition, HTS (AID 449762);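 note: bacterial growth assessed after seven days of incubation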
# Conditions: M. tuberculosis H37Rv growth inhibition, 7H9 media; at 25 µM; active compounds read high
row,SMILES,inhibition
1,C#CCOCCOCCOCCNc1nc(N2CCN(C(=O)[C@H](CCC(=O)O)n3cc([C@@H](N)[C@H](C)CC)nn3)CC2)nc(N2CCN(C(=O)[C@H](CCC(=O)O)n3cc([C@@H](N)CCSC)nn3)CC2)n1,3.47% (inactive)
2,O=C1C=C(c2ccc3c(c2)oc2ccccc23)C[C@@H](c2ccc3c(c2)OCO3)C1,36.8% (inactive)
3,FC(F)(F)c1ccc(C2[C@H]3CN(CC4CCCCC4)[C@H](c4ccccc4)C34CC2(c2cccnc2)C4)cc1 (some centres undefined),58% (inactive)
4,c1ccc(C2[C@H]3CN(CC4CCCCC4)[C@H](c4ccccc4)C34CC2(c2ccccc2)C4)cc1 (some centres undefined),2.3% (inactive)
5,CC(C)(C#CCCCCC#CC(C)(C)[N+](C)(C)C)[N+](C)(C)C,-2.46% (inactive)
6,Cc1ccc(C(=O)/C=C/C(=O)O)cc1,-2.7% (inactive)
7,Cc1ccc(/C=C/C(=O)c2ccc(C)cc2)cc1,-12.1% (inactive)
8,Cc1cc(Nc2ccc(C(=O)O)cc2)n2nc(C)nc2n1,-2.73% (inactive)
9,O=C(COc1ccccc1)Nc1nnc(-c2ccccc2Cl)o1,28.7% (inactive)
10,O=C(Nc1ccccc1)c1nc2ccccc2s1,23.7% (inactive)
11,OC1CCCN(Cc2nc(Cc3ccccc3Cl)no2)C1 (centres undefined),-6.97% (inactive)
12,O=C(O)c1ccccc1Nc1cccc(OCc2ccc3ccccc3n2)c1,-1.2% (inactive)
13,CCCCC[C@@H](O)c1cc2ccccc2c(=O)o1,-0.25% (inactive)
14,CCc1ccc2c(c1)C(c1ccc(N3CCOCC3)cc1)=NNC(c1ccncc1)=N2,44.4% (inactive)
15,CCOC(=O)C1CCCN(C(=O)CCCn2c(=O)c3cccn3c3cccnc32)C1 (centres undefined),1.46% (inactive)
16,Cc1ccc(N2CC(C(=O)N3CCC(C(=O)Nc4ccc(Br)cc4)CC3)CC2=O)cc1 (centres undefined),32.6% (inactive)
17,CCc1ccc(N=c2c([N+](=O)[O-])nn(-c3ccccc3)n2O)cc1,64.6% (inactive)
18,COc1ccccc1N=c1c2c([N+](=O)[O-])cc([N+](=O)[O-])cc2n(O)n1-c1ccccc1OC,-0.38% (inactive)
19,COc1ccc(C(=O)N(CC2CCCO2)C(C(=O)NC2CCCC2)c2ccc(C)cc2)cc1OC (centres undefined),-13.5% (inactive)
20,COc1ccc(C(=O)CN2CC(C)SC2=Nc2ccc(Cl)cc2)cc1 (centres undefined),13.6% (inactive)
21,O=C1O/C(=C/c2ccccc2)c2ccccc21,4.48% (inactive)
22,CN(C)/C=C1/OC(=O)C(C#N)=C1c1ccc(Cl)cc1,-3.95% (inactive)
23,O=C1CC(c2ccc(Cl)cc2)CC(=O)C1CS(=O)(=O)c1ccccc1 (centres undefined),5.94% (inactive)
24,CCC(=O)N1N=C(c2ccc(NS(=O)(=O)c3ccccc3)cc2)CC1c1ccco1 (centres undefined),1.78% (inactive)
